Laboratory results: the supplement of paper PMC6555819

The sequences below were run on FXR:RXRa (NR concentration 270 nM, RXRa partner concentration 90 nM) (assay: PBM binding z-score (relative to random genomic background probes); higher = stronger binding; sequences stand for … in GC…GCGATTGACAGCGTAGAATGAAGG).
In short: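 The probes on custom Agilent 4×180K protein-binding microarrays were double-stranded, with 34-nt variable regions bearing direct-repeat seeds, single-nucleotide variants, half-site ablations and random human genomic background sequences. Incubation lasted 1 h with ligand-free nuclear receptor dimers in PBS pH 7.4, 2% milk, 0.02% Triton X-100, 1 mM DTT, 0.2 mg/mL BSA and 0.4 mg/ml salmon testes DNA. Antibodies against each partner (one per run) detected bound dimers, and fluorescence scans were regression-normalized. Binding z-scores take the random background probes as reference.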

Sequence | PBM binding z-score
TCAGACAGGTGAAGCTAACTCAGGTACGCAGTCG | 0.462
TAGCCTTGGTCATGCGGGCCAGTATAGTGTCGGC | -0.908
GTACCAAGGTGAATAGGTCGTTAATGAGTAGGCG | 0.719
GCTTGTAGATCAACGTTAAGAAAGACTAAGCTAA | -0.519
TCTTGTAGATCAAAGGGTAAGAAAGCCGAAGCCT | 0.566
GCTGATAGGTCAACTGATGGTCAGCTAAAGCTCG | 5.47
CATACAGGGTCAGCTAGGGCAGAGTAGGGACGGC | 4.71
AGTCAAAGTTCAGGACGATGTAACGTAAAGCACG | 3.6
TCTAGTTGGTCACGGTGGTCACACACGACGGGTA | -0.0806
CCGACTGGGGCAAGGTTGCCATAACGCACAGCCA | -0.306
CCTAGCGGGCCAGGGTCACTCAAGCATTTCGCTT | 2.02
AGAATGAGGTTGTACGTAGATCAGGGAAGAAAGT | -0.0554
AGAATGAGGTTATACGTACATCAGGGAAGAAAGT | 2.3
TGGAGTAGGTTAGGGGCATTCAGAATGGCGTCGA | 1.13
CCTACTGGGCCATTCAGAGGCCATTGATCATATG | -0.101
ATATGTAGGTTACGGGTCATTCAGGTTGGTTCGC | 3.73
TCGAGTAGGTTAGGGGTATTCAGAATGGCGTCGA | 0.347
CCTAGTTCGTCAAGGTCACACACGCTATAGGTAC | 4.55
TCTTTTAGTTGATTAGGGCAACCGAAACAGCGGA | 1.17
GCTAGCAGGGCATTTGGGTCACTCAATGACGGGC | 0.398

Sequence | PBM binding z-score
TGAATGAGGTTATAAGATCGGGGAACGTTGCAAA | 1.36
CGTCCCAGGTCAGAGAGGTCAGTGAATGCCGAGT | 4.31
CAAACTAGGGCAAAGGTCAAAGTCGAGCCAACCA | 7.07
CGAACTAGGTCATTGACGGGACAGTGAATAGTAA | 4.27
TCTTGTAGATCAACAGGCGGTTAAGAAAGATCGA | 0.118
ACTATTAGGTGACTTAGGGCAACCGATACGACGC | 0.616
TCTGCTACGTCAGTTGGTCAGCTAACGAGCTGCC | -1.7
CTCGAAAGGTCGTGCTCAAGTGAGTATACCAAAC | 5.4
TAGCCTAGGTCATTCAGGGGCCAGGATAGAAAGC | 4.96
CCTCGGAGGACAACAGGAGGTGAGAGCTGCCAGA | -0.0702
ACAGACAGGTGAGTGAAGGTAATTCAGCTGGACG | 0.214
CTACCAAGGTGAACAAGCTCGTTGATTACTATTC | 0.329
TAGCCTAGGTAATGCGGGCCAGTATAGTGTCGGC | -1.49
CCTCGGAGGACAAAAGGAGGTCAGAGCTGCCAGA | 1.18
GCTTGTAGAGCAAGGTTAAGAAAGACTAAGCTAA | -0.0313
TCATATAGGTAAAAGGAGAAAGTCGGTGTGGTAA | 1.15
TCTAGCAGGCCAGAGGTTCACTCAAGAGGTACGG | -0.592
TCGAGTAGGTTCGGGGCATTCAGAATGGCGTCGA | -0.238
TCTATTAGTTGATTAGGGCAACCTAAACAGCGGA | 0.561
ATACCAAAGTGATCGTGAGGTCGTTGATACTAAC | 1.23
